# Data from PubChem BioAssay AID1159580 (chemical genetic matrix, 2015).
# About 2,000 (36%) of roughly 5,500 compounds were called active. Another 18% or so got no clear call; they are omitted. The list shows a part of the results. Unmarked numbers belong to inactive results. No stated cut-off is given here; in the data, active means normalized growth mostly below about 0.91 (no sharp cut-off); inconclusive means no clear call, values can overlap the other calls; inactive means mostly above about 0.92.
# Assay: chemical genetic growth profiling, strain panel (AID 1159580);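 further: tested at 20 µM; growth read once vehicle control cultures reached saturation at 30 °C; 1 = growth at the plate median or of vehicle wells; lower values mean less growth of the strain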
# Settings: S. cerevisiae deletion strains, growth OD
smiles,measurement,setting,value
CC(C)=CCCC(C)[C@@H]1CC[C@]2(C)C3=C(CC[C@@]12C)C1(C)CC[C@H](O)C(C)(C)C1CC3 (some centres undefined),normalized growth,"locus YJL187C, strain SWE1 (second series), hits give low values",0.995
same,normalized growth,"locus YJL187C, strain SWE1, hits give low values",1.06
same,normalized growth,"locus YJR066W, strain TOR1, hits give low values",0.866
same,normalized growth,"locus YKL009W, strain mrt4, hits give low values",0.775 (active)
same,normalized growth,"locus YKL068W, hits give low values",1.04
same,normalized growth,"locus YKL085W, strain MDH1 (second series), hits give low values",1.03
same,normalized growth,"locus YKL085W, strain MDH1, hits give low values",1.03
same,normalized growth,"locus YKL160W, strain elf1, hits give low values",1.03
same,normalized growth,"locus YKR001C, strain vps1, hits give low values",0.979
same,normalized growth,"locus YKR026C, strain gcn3, hits give low values",1.09 [resistant] (active)
same,normalized growth,"locus YKR091W, strain srl3, hits give low values",1.1 [resistant] (active)
same,normalized growth,"locus YLL001W, strain dnm1, hits give low values",1.07
same,normalized growth,"locus YLL026W, hits give low values",1.07 [resistant] (active)
same,normalized growth,"locus YLL041C, strain sdh2, hits give low values",1.06
same,normalized growth,"locus YLR027C, strain aat2, hits give low values",1.07
same,normalized growth,"locus YLR039C, strain RIC1, hits give low values",1.24
same,normalized growth,"locus YLR058C, strain SHM2, hits give low values",0.996
same,normalized growth,"locus YLR102C, strain apc9, hits give low values",1.05
same,normalized growth,"locus YLR113W, strain HOG1, hits give low values",0.866
same,normalized growth,"locus YLR221C, strain rsa3, hits give low values",1.06
same,normalized growth,"locus YLR258W, strain gsy2, hits give low values",1.07
same,normalized growth,"locus YLR262C, strain YPT6 (second series), hits give low values",0.822 (active)
same,normalized growth,"locus YLR268W, strain sec22, hits give low values",0.973
same,normalized growth,"locus YLR320W, strain mms22, hits give low values",1.05
same,normalized growth,"locus YLR330W, strain CHS5, hits give low values",1.06
same,normalized growth,"locus YLR342W, strain FKS1, hits give low values",1.05
same,normalized growth,"locus YLR357W, strain rsc2, hits give low values",1.13
same,normalized growth,"locus YLR370C, strain arc18, hits give low values",1.07
same,normalized growth,"locus YLR371W, strain rom2, hits give low values",1.06
same,normalized growth,"locus YLR384C, strain iki3, hits give low values",1.07
same,normalized growth,"locus YLR418C, strain cdc73, hits give low values",1.15
same,normalized growth,"locus YML016C, strain PPZ1, hits give low values",1.06
same,normalized growth,"locus YML032C, strain rad52, hits give low values",0.946
same,normalized growth,"locus YML120C, strain ndi1, hits give low values",1.03
same,normalized growth,"locus YML124C, strain tub3, hits give low values",1.06
same,normalized growth,"locus YMR058W, strain fet3, hits give low values",1
same,normalized growth,"locus YMR078C, strain ctf18, hits give low values",1.08
same,normalized growth,"locus YMR125W, strain sto1, hits give low values",1.07
same,normalized growth,"locus YMR129W, hits give low values",1.06
same,normalized growth,"locus YMR205C, strain PFK2, hits give low values",1.04
same,normalized growth,"locus YMR223W, strain ubp8, hits give low values",0.971
same,normalized growth,"locus YMR231W, strain pep5, hits give low values",1.04
same,normalized growth,"locus YMR307W, strain GAS1, hits give low values",1.42 [resistant] (active)
same,normalized growth,"locus YNL067W, strain RPL9B, hits give low values",1.02
same,normalized growth,"locus YNL071W, strain lat1, hits give low values",1.04
same,normalized growth,"locus YNL128W, strain TEP1, hits give low values",0.996
same,normalized growth,"locus YNL183C, strain NPR1, hits give low values",0.846
same,normalized growth,"locus YNL209W, strain ssb2, hits give low values",1.06
same,normalized growth,"locus YNL233W, strain BNI4, hits give low values",1.13 [resistant] (active)
same,normalized growth,"locus YNL248C, strain rpa49, hits give low values",1.01
same,normalized growth,"locus YNL250W, strain rad50, hits give low values",0.996
same,normalized growth,"locus YNL271C, strain bni1, hits give low values",1.01
same,normalized growth,"locus YNL298W, strain CLA4, hits give low values",0.917
same,normalized growth,"locus YNL307C, strain MCK1, hits give low values",1.03
same,normalized growth,"locus YNL322C, strain KRE1 (second series), hits give low values",1.08
same,normalized growth,"locus YNR049C, strain mso1, hits give low values",1.08
same,normalized growth,"locus YNR052C, strain pop2, hits give low values",0.968
same,normalized growth,"locus YOL012C, strain htz1",1.41
same,normalized growth,"locus YOL147C, strain pex11, hits give low values",1.1 [resistant] (active)
same,normalized growth,"locus YOR001W, strain rrp6, hits give low values",1.02
same,normalized growth,"locus YOR061W, strain CKA2, hits give low values",0.994
same,normalized growth,"locus YOR069W, strain VPS5, hits give low values",1.05
same,normalized growth,"locus YOR070C, strain gyp1, hits give low values",1.05
same,normalized growth,"locus YOR080W, strain dia2, hits give low values",1.09 [resistant] (active)
same,normalized growth,"locus YOR083W, strain WHI5, hits give low values",0.994
same,normalized growth,"locus YOR106W, strain vam3, hits give low values",0.939
same,normalized growth,"locus YOR136W, strain idh2, hits give low values",1.02
same,normalized growth,"locus YOR144C, strain elg1, hits give low values",1.02
same,normalized growth,"locus YOR184W, strain ser1, hits give low values",0.85 (active)
same,normalized growth,"locus YOR231W, strain MKK1, hits give low values",0.874
same,normalized growth,"locus YOR265W, strain rbl2, hits give low values",1.07 [resistant] (active)
same,normalized growth,"locus YOR270C, strain vph1, hits give low values",0.839
same,normalized growth,"locus YOR290C, strain snf2, hits give low values",0.992
same,normalized growth,"locus YOR316C, strain cot1, hits give low values",1.06
same,normalized growth,"locus YPL051W, strain arl3, hits give low values",1.02
same,normalized growth,"locus YPL078C, strain atp4, hits give low values",1.02
same,normalized growth,"locus YPL106C, strain sse1, hits give low values",1.26 [resistant] (active)
same,normalized growth,"locus YPL240C, strain hsp82, hits give low values",1.05
same,normalized growth,"locus YPL256C, strain CLN2, hits give low values",0.994
same,normalized growth,"locus YPR119W, strain clb2, hits give low values",1.07
same,normalized growth,"locus YPR141C, strain kar3, hits give low values",1.05
same,normalized growth,"locus YPR163C, strain tif3, hits give low values",0.975
same,normalized growth,"locus YPR167C, strain met16, hits give low values",1.03
same,normalized growth,"strain wtn01, hits give low values",0.949
